The values that follow come from the supplement of paper PMC13380429.

The assay concerns Vero E6 infected with SARS-CoV-2. Briefly: inhibition of SARS-CoV-2 cytopathic effect; higher = more antiviral protection, active = above 15. The settings on record: 48 h. Background: Protection from cytopathic effect is a common read-out in antiviral testing.

Molecules are shown by their SMILES. Values without a mark were called inactive.

For the compound `Cc1cc(OCc2nnc(SC3CCCC3)n2-c2cccnc2)ccc1-c1ccc(S(C)(=O)=O)cc1`, the “inhibition of SARS-CoV-2 cytopathic effect” value (shortened to “inhibition”) runs as follows: (1 nM) -0.48%; (8.33 nM) 0.31%; (100 nM) 1.82%; (833.33 nM) 5.04%; (10000 nM) -19.7%.
`Nc1ncn([C@H]2C[C@H](O)[C@@H](CO)O2)c(=O)n1` [decitabine]: the “inhibition” value (1 nM) was 3.33%; the “inhibition” value (8.33 nM) was 3.36%; the “inhibition” value (100 nM) was 4.5%; the “inhibition” value (833.33 nM) is -1.04%; the “inhibition” value (10000 nM) is -3.03%.
Turning to `COc1cc(C(=O)N(CC[C@H]2CCCN2C)C/C(C)=C/c2ccccc2F)cc(OC)c1OC` (racemic), the “inhibition” value by setting is: (1 nM) -0.69%; (8.33 nM) -1.9%; (100 nM) 1.94%; (833.33 nM) -0.01%; (10000 nM) -1.76%.
As for `C[C@@H]1COCCN1c1cc(=O)n2c(n1)N(Cc1cncc(Cl)c1)[C@H](C(F)(F)F)CC2`, the “inhibition” value (1 nM) was -2.96%; the “inhibition” value (8.33 nM) was 2.22%; the “inhibition” value (100 nM) is -0.24%; the “inhibition” value (833.33 nM) was 7.24%; the “inhibition” value (10000 nM) was 44.4% (active).
As for `CCC(=O)N1CCN(c2ccc(-n3c(=O)ccc4cnc5ccc(-c6cnc7ccccc7c6)cc5c43)cc2C(F)(F)F)CC1` [torin-1], the “inhibition” value (1 nM) is 1.59%; the “inhibition” value (8.33 nM) is -1.08%; the “inhibition” value (100 nM) was 0.88%; the “inhibition” value (833.33 nM) was -0.28%; the “inhibition” value (10000 nM) was -0.2%.
On to `CN[C@H](CNC(=O)N1CCC[C@@H]([C@@H](OCCNC(=O)OC)c2cccc(Cl)c2)C1)C[C@H]1CCCOC1`, for which the “inhibition” value was 1.34% (1 nM); -1.3% (8.33 nM); 1.14% (100 nM); -0.1% (833.33 nM); 3.16% (10000 nM).
Regarding `CNC(=O)[C@H](Cc1ccccc1)NC(=O)[C@H](CC(C)C)[C@H](CSc1cccs1)C(=O)NO` [batimastat], the “inhibition” value was -1.9% (1 nM); -1.84% (8.33 nM); -3.51% (100 nM); -9.99% (833.33 nM); -12.5% (10000 nM).
Regarding `O=C(O)c1ccc(Nc2ncc3c(n2)-c2ccc(Cl)cc2C(c2c(F)cccc2F)=NC3)cc1`, the “inhibition” value runs as follows: (1 nM) -1.58%; (8.33 nM) -1.02%; (100 nM) 0.11%; (833.33 nM) -1.57%; (10000 nM) -1.05%.
Take `COc1ccc2cc1Oc1ccc(cc1)C[C@H]1c3c(cc4c(c3Oc3cc5c(cc3OC)CCN(C)[C@@H]5C2)OCO4)CCN1C` [cepharanthine]: the “inhibition” value by setting is: (1 nM) -0.29%; (8.33 nM) -1.27%; (100 nM) -1.35%; (833.33 nM) -2.66%; (10000 nM) 21.3% (active).
With `CN1CCN(c2c(F)cc3c(=O)c(C(=O)O)cn(CCF)c3c2F)CC1` [fleroxacin], the “inhibition” value was -1.94% (1 nM); -0.15% (8.33 nM); 1.24% (100 nM); 0.81% (833.33 nM); -1.08% (10000 nM).
Take `Nc1ccn([C@H]2CC[C@@H](CO)O2)c(=O)n1` [zalcitabine]: the “inhibition” value runs as follows: (1 nM) -0.47%; (8.33 nM) -1.89%; (100 nM) -4.07%; (833.33 nM) -2.84%; (10000 nM) -0.03%.
As to `CC1(C)S[C@@H]2[C@H](NC(=O)[C@H](N)c3ccc(O)cc3)C(=O)N2[C@H]1C(=O)O` [amoxicillin], the “inhibition” value is -2.41% (1 nM); -1% (8.33 nM); -0.76% (100 nM); -0.16% (833.33 nM); -2.88% (10000 nM).
For `CN(C)CC/C=C1\c2ccccc2CSc2ccccc21` [dosulepin], the “inhibition” value is -1.78% (1 nM); 1.37% (8.33 nM); 5.41% (100 nM); -0.17% (833.33 nM); -8.17% (10000 nM).
In the case of `CO[C@H]1/C=C/O[C@@]2(C)Oc3c(C)c(O)c4c(O)c(c(/C=N/N=C/N5CCCCC5)c(O)c4c3C2=O)NC(=O)/C(C)=C\C=C\[C@H](C)[C@H](O)[C@@H](C)[C@@H](O)[C@@H](C)[C@H](OC(C)=O)[C@@H]1C`, the “inhibition” value was 5.27% (1 nM); 5.73% (8.33 nM); 6.01% (100 nM); 4.61% (833.33 nM); 3.27% (10000 nM).
On to `CC(C)(C)C1CCc2c(sc(NC(=O)c3ccco3)c2C(=O)O)C1` (stereo not given), for which the “inhibition” value is, setting by setting: (1 nM) 0.37%; (8.33 nM) 3.15%; (100 nM) 1.01%; (833.33 nM) 0.8%; (10000 nM) -2.29%.
For `CC1(C)CC(=O)c2c(C(F)(F)F)nn(-c3ccc(C(N)=O)c(N[C@H]4CC[C@H](O)CC4)c3)c2C1`, in that order: 1.9%, 1.97%, -3.3%, -1.33% and -0.66%.
`Cn1c(=O)c2c(ncn2CC(=O)O)n(C)c1=O` [acefylline]: the “inhibition” value is, setting by setting: (1 nM) -0.43%; (8.33 nM) 3.14%; (100 nM) 12.4%; (833.33 nM) 0.66%; (10000 nM) 0.73%.
